Screening data as filed in PubChem.
PABP1 MLLE inh = inhibitors of PABP1 MLLE–PAM2 peptide binding, primary screen, biochemical, fluorescence polarization, FITC-PAM2, GST-MLLE. Polyadenylate-binding protein 1 (Homo sapiens), P11940. inhibition, % at 20 µM. 360,000 tested, 0.36% active. AID 588489, 2011; in the data active = inhibition above about 35%, passing the limit was not always enough
PABP polyA inh = PABP poly(A) RNA binding inhibitors, primary screen, biochemical, fluorescence polarization, uHTS. 290,000 tested, 1% active. calls only at 35 µM. Polyadenylate-binding protein 1 (Homo sapiens), P11940;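 note: calls also rest on retests at 20 µM and on dose response follow-up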
eIF4H inh = human eIF4H binding inhibitors, primary screen, translation initiation inhibitor project, biochemical, uHTS, fluorescence polarization; Eukaryotic translation initiation factor 4H (Homo sapiens), Q15056; eIF4H fluorescence polarization binding assay; inhibition, % at 35 µM; 290,000 tested, 0.94% active; AID 2012, 2009;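 note: calls also rest on retests at 20 µM and on dose response follow-up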
eIF4E 4G PPI = eIF4E–eIF4G protein interaction inhibitors, primary screen, biochemical, uHTS, TR-FRET, eIF4GI fragment; Eukaryotic translation initiation factor 4E (Mus musculus) + Eukaryotic translation …; TR-FRET eIF4E-eIF4GI(517-606) binding, 2 h; inhibition, % at 21.7 µM; 220,000 tested, 0.37% active;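 active = inhibition above about 30%, limit read from the data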
Large screens that a line does not name were inactive; [ ] = another dose, or the depositor's remark. Most compounds without a hit are left out; they make up all but 1.5% or so of the library. Unless noted, the rule behind the calls is not given here.

Cc1cc(C)n(CCNC(=O)[C@H]2O[C@@H](n3cnc4c(N)ncnc43)[C@H](O)[C@@H]2O)n1	none (no result: PABP polyA inh, eIF4H inh, eIF4E 4G PPI)
Cc1onc(-c2ccccc2)c1C(=O)NC(=S)NNC(=O)c1ccncc1	PABP1 MLLE inh 41.6
COc1ccc(-c2nn(-c3ccccc3)cc2CNC[C@H]2O[C@@H](n3cnc4c(=O)[nH]c(N)nc43)[C@H](O)[C@@H]2O)cc1	none (no result: PABP polyA inh, eIF4H inh, eIF4E 4G PPI)
O=C(CCCc1ccccc1)Nc1ccccc1C(F)(F)F	none (no result: eIF4E 4G PPI)
CC1=CC(=O)c2c(O)ccc(O)c2C1=O	PABP polyA inh active, eIF4H inh 112, eIF4E 4G PPI 63 (no result: PABP1 MLLE inh)
N#C/C(=C/c1ccc(OCc2ccc(C(=O)O)cc2)cc1)C(=O)Nc1ccccc1	PABP polyA inh active (no result: eIF4E 4G PPI)
O=C(NC1CC1)C1=C[C@@H](C2CC2)C[C@@H](OCc2ccc(CO)cc2)O1	eIF4E 4G PPI 33.7
CCCSc1nnc(N2C(=O)C(O)=C(C(=O)c3ccco3)C2c2ccccc2F)s1 (configuration not stated)	PABP polyA inh active, eIF4H inh inconclusive (no result: eIF4E 4G PPI)
Cc1cccc(NC(=O)c2nc[nH]c2C(=O)Nc2ccccc2F)c1	none (no result: PABP polyA inh, eIF4H inh, eIF4E 4G PPI)
O=C(O)C1C2C=CC3(CN(Cc4ccco4)C(=O)C13)O2 (configuration not stated)	eIF4H inh 84
CCN1/C(=C/c2ccc3ccccc3[n+]2CCCS(=O)(=O)[O-])C=Cc2cc(C)ccc21	none (no result: eIF4E 4G PPI)
O=C(CSc1nc(-c2ccc(F)cc2)nc2c1Cc1ccccc1O2)Nc1ccc(C(=O)O)cc1	eIF4E 4G PPI 62
CC(=O)c1ccc(NC(=S)NCCc2ccc(S(N)(=O)=O)cc2)cc1	PABP1 MLLE inh 40
CCN(CC)c1ccc(/C=C2\CCC(/C=C(\C#N)C(=O)Nc3ccccc3F)=C2N2CCOCC2)cc1	eIF4H inh 61.3
C=CCOC(=O)C(C#N)c1nc2ccccc2nc1N1CCN(Cc2ccc3c(c2)OCO3)CC1 (configuration not stated)	PABP polyA inh active, eIF4H inh 69
C[C@@H]1CN([C@@H](C)CO)C(=O)CCCn2nncc2CO[C@@H]1CN(C)C(=O)c1cc(-c2ccccc2)on1	none (no result: PABP polyA inh, eIF4H inh, eIF4E 4G PPI)
Cc1ccc(OCCC(=O)O)cc1	PABP polyA inh active, eIF4H inh inconclusive
O=C(CN1CCCC1)OCCCC1CCCCC1	none
CC(=O)c1ccc(NC(=O)C(C)OC(=O)COc2ccc(C#N)cc2)cc1 (configuration not stated)	PABP polyA inh active, eIF4H inh active
O=C1C2C3C=CC(C2C(=O)N1c1nccs1)C1C(=O)N(c2nccs2)C(=O)C31 (configuration not stated)	none
O=C(CSc1nc(O)cc(=O)n1-c1ccccc1)Nc1ccc2c3c(cccc13)CC2	PABP polyA inh active, eIF4H inh 71
Nc1ccc(C(=O)O)c(O)c1	eIF4H inh inconclusive
NC(=O)c1cccc2c1-c1ccccc1/C2=N/NC(N)=S	PABP1 MLLE inh 39 (no result: eIF4E 4G PPI)
O=C(O)c1ccc(C[n+]2c(-c3ccccc3)csc2Nc2ccccc2)cc1	none
O=C(O)c1ccc(COc2ccc(/C=N/NC(=O)c3cccs3)cc2)cc1	PABP polyA inh active
Cc1onc(-c2ccccc2)c1C(=O)NC(=S)NNC(=O)c1cccnc1	none
COc1cc(-c2cnc3c(NC=O)cc(-c4ccsc4)cn23)cc(OC)c1OC	none (no result: PABP polyA inh, eIF4H inh, eIF4E 4G PPI)
O=C(CCCc1ccccc1)Nc1ccccn1	PABP polyA inh active
Cc1ccc(NC(=S)N(CCCN2CCN(C)CC2)Cc2cccs2)cc1C	PABP polyA inh active
CCN1CCc2c(sc3c2c(NCc2ccco2)nc2nnnn23)C1	PABP polyA inh active, eIF4H inh 57
Cc1cc(O)c(-c2cc(O)c(C)cc2O)cc1O	PABP1 MLLE inh 48
COc1ccccc1N1C(=O)N(C(C)=O)C2C1Nc1ccccc1N2C (configuration not stated)	PABP polyA inh active, eIF4H inh 78.3
COc1ccc(/C=C2\SC(=S)N(CCCC(=O)NNC(=O)c3ccccc3O)C2=O)cc1	none
COC(=O)c1cc2c(C)c(C)c3ccccn3c-2c1C(=O)OC	PABP1 MLLE inh 59.7
O=c1c2c3c(sc2nc(NCCOCCO)n1Cc1ccco1)CCCCC3	PABP polyA inh active, eIF4H inh 100.3
CC(=O)NC(=S)Nc1ccc(NC(=S)NC(=O)/C=C/c2ccco2)cc1	none (no result: PABP polyA inh, eIF4H inh)
c1ccn2cc(-c3ccc4c(c3)OCO4)cc2c1	eIF4H inh 64.2
Brc1ccc(Br)c2cnccc12	none (no result: PABP polyA inh, eIF4H inh, eIF4E 4G PPI)
CC(=O)c1cccc(NC(=S)NC(=O)c2ccc(C)cc2)c1	none
O=C1C2C3C=CC(CC3)C2C(=O)N1c1nccs1 (configuration not stated)	PABP polyA inh active, eIF4H inh 105
CC(=O)Nc1ccc(C(=O)N2CCCC(c3cc(C(=O)Nc4ccccc4Cl)no3)C2)cc1 (configuration not stated)	none (no result: PABP polyA inh, eIF4H inh, eIF4E 4G PPI)
Cn1cc(CN2CCC(C(=O)NC(c3ccc(F)cc3)c3ccc4ccccc4n3)CC2)c2ccccc21 (configuration not stated)	none (no result: PABP polyA inh, eIF4H inh, eIF4E 4G PPI)
CCOc1ccc(C(=O)N/N=C/c2ccc(-c3ccc(S(=O)(=O)Nc4ncccn4)cc3)o2)cc1	PABP polyA inh active, eIF4H inh 68.7
Nc1c(C(=O)O)sc2nc(-c3ccc(F)cc3)cc(-c3ccccc3)c12	PABP polyA inh active
CCCCOc1[nH]c2nc(-c3ccco3)n(Cc3ccco3)c(=N)c2c1C#N	PABP polyA inh active, eIF4H inh 127
CN(C)C(=O)c1cccc(-c2cnc3c(NC=O)cc(-c4ccc(N(C)C)cc4)cn23)c1	none (no result: PABP polyA inh, eIF4H inh, eIF4E 4G PPI)
NS(=O)(=O)c1ccc(CNC(=S)Nc2ccc(F)c(Cl)c2)cc1	none
COc1ccc(NC(=O)N(C)C[C@H]2Oc3ncc(Br)cc3C(=O)N([C@H](C)CO)C[C@@H]2C)cc1	none (no result: PABP polyA inh, eIF4H inh, eIF4E 4G PPI)
CC(O)(c1ccc(F)c(F)c1)c1nc(-c2ccccc2)cs1 (configuration not stated)	none (no result: PABP polyA inh, eIF4H inh, eIF4E 4G PPI)
Cc1noc(C)c1COc1ccc(C(=O)Nc2ncccc2O)cc1	none (no result: PABP polyA inh, eIF4H inh, eIF4E 4G PPI)
C=C(C)C(=O)Nc1cccc(C2=NOC3(C2)C[C@@H](C(N)=O)N(C(=O)c2ccc(OC)cc2)C3)c1 (some centres not stated)	PABP polyA inh active, eIF4H inh 106
Cc1c(N2C(=O)/C(=C/c3ccccc3)SC2=S)c(=O)n(-c2ccccc2)n1C	none
COc1ccc(CCC(=O)Nc2ccccc2C(F)(F)F)cc1	PABP polyA inh active, eIF4H inh 80
CC(=O)c1ccc2c(c1)Nc1ccccc1S2	PABP polyA inh active, eIF4H inh 67
COc1ccc(NC(=O)C2Cc3c(-c4ccc(Cl)cc4)ccnc3O2)cn1 (configuration not stated)	none (no result: PABP polyA inh, eIF4H inh, eIF4E 4G PPI)
Cc1ccc(-n2nnnc2SCn2nnc3ccccc3c2=O)cc1	none
Nc1nc2c(ncn2[C@@H]2O[C@H](CNCc3ccc(Oc4cc(-n5cccn5)ncn4)cc3)[C@@H](O)[C@H]2O)c(=O)[nH]1	none (no result: PABP polyA inh, eIF4H inh, eIF4E 4G PPI)
COc1ccc(N2Cc3ccc(C(=O)N/N=C\c4ccc(O)cc4O)cc3C2)cc1	eIF4H inh 64.7 (no result: PABP1 MLLE inh, eIF4E 4G PPI)
CCOc1ccc(S(=O)(=O)N(CC(=O)N/N=C/c2ccc(-c3ccc([N+](=O)[O-])cc3)o2)c2ccccc2)cc1	PABP polyA inh active, eIF4H inh 78.8
COc1ccc(-c2nc(NCCN(C)C)nc3ccsc23)c(C)c1	none (no result: PABP polyA inh, eIF4H inh, eIF4E 4G PPI)
O=c1c2cc(F)ccc2sn1-c1ccc(F)cc1	PABP1 MLLE inh 43 (no result: PABP polyA inh, eIF4H inh, eIF4E 4G PPI)
O=C(/C=C/c1ccco1)Nc1cccc(C(=O)Nc2ccccc2C(=O)O)c1	PABP polyA inh active, eIF4H inh 89
